Measured values published in PubChem BioAssay AID598 (SRMLSC, 2007).
Hit rate of the full screen: of about 85,000 compounds, about 5,100 (6%) were called active. Shown is part of a subset that was picked to be rich in actives. A number with no mark means an inactive call.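 The calls were made as follows: active = viability at or below 40%; inactive = viability above 40%.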

Assay: proliferation blockers of H69AR lung cancer cells, primary screen, cell-based, human, 86K library (AID 598);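 also: multidrug resistant small cell line overexpressing MRP-1 efflux transporter; 100% = mean luminescence of untreated control wells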
Details: H69AR lung tumor viability, ATP luminescence, 72 h; at 10 µM; active compounds read low

| Compound | viability |
| --- | --- |
| CCOc1cc(-c2cc(-c3ccc(OC)cc3)nc(N)c2C#N)ccc1O | 51% |
| CCCn1nnc(NC(=O)COc2ccc(CC)cc2)n1 | 95.5% |
| Cc1ccc(CNC(=O)COc2ccc(S(=O)(=O)NC(C)C)cc2)cc1 | 98.1% |
| CCC(C(=O)NC1CCCC1)N(C(=O)c1snc(C(N)=O)c1N)c1ccc2c(c1)OCCO2 (configuration not stated) | 33.1% (active) |
| COc1ccc(C)cc1NC(=O)CCS(=O)(=O)c1cccc2nonc12 | 89% |
| COc1ccc(OC)c(C(=O)c2ccc(C(=O)O)cc2)c1 | 99.1% |
| CCc1ccc(CNC(=O)C2CCCN(c3nc4ccccc4o3)C2)cc1 (configuration not stated) | 92.4% |
| CCn1c(SCC(=O)Nc2nc(C)cs2)nnc1C(C)NC(=O)c1ccccc1 (configuration not stated) | 88.1% |
| CCNc1nc(NC(C)C)nc(OCCOC(=O)c2ccccc2)n1 | 83.5% |
| CCCCC(=O)Nc1ccc(C(=O)NCCCn2ccnc2)cc1 | 7.32% (active) |
| CC(C)N1C(=S)SC(C)(C)C1n1oc(=O)n(-c2ccc(Cl)c(Cl)c2)c1=O (configuration not stated) | 97.1% |
| CCOC(=O)c1cc2cc(-c3c(C(=O)OCC)oc4cc(O)cc(O)c4c3=O)ccc2o1 | 16.6% (active) |
| Cc1cccc(-n2c(N)c(C(=O)N3CCN(C)CC3)sc2=S)c1 | 94.4% |
| O=C(c1ccc(Cl)c(Cl)c1)N1CCCC1 | 95.3% |
| CN(C)C(=O)c1cc(Br)ccc1Cl | 100% |
| CCN(CC)CCn1c(=S)[nH]c2ncccc2c1=O | 101% |
| Cc1ccc(-c2csc(SCC(=O)Nc3cc(C)on3)n2)cc1 | 87.9% |
| COc1ccc(CN2CCCCC2C)cc1OC (configuration not stated) | 105% |
| COc1ccc(C(=O)c2oc3ccc(Br)cc3c2NC(C)=O)cc1 | 37.9% (active) |
| COC(=O)CNC(=O)c1ccccc1F | 85.2% |
| Cc1ccc(-n2c(CNc3ccc(F)cc3)nnc2SCC(=O)N2CCOCC2)cc1 | 92% |
| COc1ccc(-c2nc(-c3ccccc3)no2)c(OC)c1 | 69.4% |
| CN(C)S(=O)(=O)c1ccc(N2CCCC2)c(C(=O)NCc2ccccc2)c1 | 83.6% |

| Compound | viability |
| --- | --- |
| O=C(CSCc1c(F)cccc1Cl)NCC1CCCO1 (configuration not stated) | 90.5% |
| Cc1cccc(N2CCN(C(c3ccc(N(C)C)cc3)c3nnnn3C(C)(C)C)CC2)c1C (configuration not stated) | 83.3% |
| Cc1ccc(S(=O)(=O)c2c(COC(=O)c3cccc(Cl)c3)c(-c3ccccc3)nn2C)cc1 | 87.9% |
| Cc1nc(SCC(=O)Nc2cc(C)on2)c2c3c(sc2n1)CCCC3 | 94% |
| CNC(=O)CSc1nnc(CCc2ccccc2)n1-c1ccccc1 | 83.2% |
| Cc1ccc(S(=O)(=O)NC(=O)COc2ccccc2C)cc1 | 97.9% |
| CCOc1ccccc1NC(=O)c1cccnc1 | 87.4% |
| CC1=C(C(=O)Nc2ccccc2)C(c2ccco2)C(C#N)=C(SCC(N)=O)N1 (configuration not stated) | 91% |
| CCOC(=O)CSc1nc2ccc(C)cc2[nH]1 | 89.4% |
| CC(C)(C)NC(=O)Cn1c(SCC(=O)Nc2nccs2)nc2ccccc21 | 92.5% |
| COc1ccc(-c2n[nH]c(C)c2-c2ccc(OC)c(OC)c2)c(O)c1 | 14.9% (active) |
| COc1ccc(C(C)=O)cc1CN1C(=O)NC2(CCCCC2C)C1=O (configuration not stated) | 93.7% |
| CC(C)(C)N1CC(c2nc3ccccc3n2Cc2ccc(F)cc2)CC1=O (configuration not stated) | 79.4% |
| CC(C)CCNC(=O)CC1C(=O)N(Cc2ccccc2)C(C)c2nc3ccccc3n21 (configuration not stated) | 102% |
| NNC(=O)C1CCCn2c1nc1sc3c(c1c2=O)CCCC3 (configuration not stated) | 91.5% |
| Cc1cc(C)c2c(n1)nn1c(N3CCOCC3)cc(C)nc21 | 72.3% |
| CCC(C)NC(=O)CCCc1ccccc1 (configuration not stated) | 86.3% |
| OC(COc1ccccc1)Cn1cc(Br)cn1 (configuration not stated) | 109% |
| Cc1nc(NNC(=O)c2ccccc2)cc(-c2ccccc2)n1 | 91.7% |
| O=C(CSc1c2c(nc3ccc(Cl)cc13)CCCC2)NCc1ccco1 | 7.34% (active) |
| CN1CCN(C(=O)Cn2c(C(F)(F)F)nc3ccccc32)CC1 | 96.4% |
| CCN(CC(=O)NCc1cccs1)c1nnnn1-c1ccccc1 | 14% (active) |
| Cc1cc(Oc2ccccc2)nc(N2CCOCC2)n1 | 94.1% |

| Compound | viability |
| --- | --- |
| COCCOC(=O)C1=C(C)N=c2s/c(=C\c3cccs3)c(=O)n2C1c1cccs1 (configuration not stated) | 80.7% |
| Cc1ccc(CN2CCN(/N=C/c3ccco3)CC2)c(C)c1 | 106% |
| CCOc1ccc2c(c1)C(c1ccc(C)cc1)=NNC(c1ccc(C)cc1)=N2 | 21% (active) |
| COc1ccc(S(=O)(=O)N/N=C\c2ccc(OC)c(COc3ccc(C)cc3[N+](=O)[O-])c2)cc1 | 29.6% (active) |
| CC1(C)CCc2nc(SCc3ccccc3)c(C#N)cc2C1 | 81.4% |
| Cc1ccc(S(=O)(=O)N2CCC(C(=O)NCC3CCCO3)CC2)cc1 (configuration not stated) | 105% |
| CC(=O)c1ccc2c(c1)c1ccccc1n2CC(C)C | 73.2% |
| CCOC(=O)N1CCN(C(=O)c2ccc(CN(c3ccc(C)c(C)c3)S(C)(=O)=O)cc2)CC1 | 70.5% |
| Cc1noc(C)c1S(=O)(=O)N(CC(=O)Nc1ccc2c(c1)OCCO2)c1ccc(C(C)C)cc1 | 56.8% |
| CCOC(=O)c1sc(=S)n2c1[nH]c(=O)c1ccc(C(=O)OC)cc12 | 36.7% (active) |
| CN=C1SC(CC(=O)Nc2ccc(C(=O)O)cc2)C(=O)N1C (configuration not stated) | 97.5% |
| COCCn1c(SCc2nnc(-c3ccc(OC)c(OC)c3)o2)nc2sc3c(c2c1=O)CCC3 | 51.5% |
| Cn1nc(-c2ccccc2)c(CSc2cccc(Cl)c2)c1Cl | 22% (active) |
| Cc1cccc(NC(=O)CN2C(=O)CNC2=O)c1 | 91.7% |
| O=C(Nc1ccccc1-c1nnn(CC(=O)N2CCCc3ccccc32)n1)c1cccc(Cl)c1 | 102% |
| COC(=O)CNS(=O)(=O)c1ccc(OC)cc1 | 91.5% |
| CC(C)C[C@@H](N)c1nnc(SCC(=O)c2ccc(Cl)cc2)o1 | 86.9% |
| CCOC(=O)c1sc(C)c2c1NC(C)(c1cccc3ccccc13)NC2=O (configuration not stated) | 103% |
| CCOC(=O)c1sc(NC(=O)c2ccncc2)nc1C | 96.2% |
| CN1C(=O)C(CC(N)=O)N(NC(=O)c2ccc(Cl)cc2)C1=S (configuration not stated) | 98% |
| COc1ccc([N+](=O)[O-])cc1C1NN=C(c2cccc3ccccc23)S1 (configuration not stated) | 27.1% (active) |
